{"source": "paper PMC7862700", "about": "“An all-to-all approach to the identification of sequence-specific readers for epigenetic DNA modifications on cytosine”", "assay_in_all_cases": "DAPPL (digital affinity profiling via proximity ligation, sequencing); 10 mM Tris-HCl pH 7.5, 50 mM NaCl, 1 mM DTT, 4% glycerol, room temperature, 30 min; GST-TFs on glutathione beads, 16-mer random dsDNA library, 0.1% formaldehyde crosslink after washing; high values mean tight binding", "conditions_in_all_cases": "protein: recombinant; tags: N-terminal GST; dsDNA, one strand shown", "key": {"ELK1": {"biological_target": "T1, ELK1 (Homo sapiens, UniProt P19419 1-428)", "T1 sequence": "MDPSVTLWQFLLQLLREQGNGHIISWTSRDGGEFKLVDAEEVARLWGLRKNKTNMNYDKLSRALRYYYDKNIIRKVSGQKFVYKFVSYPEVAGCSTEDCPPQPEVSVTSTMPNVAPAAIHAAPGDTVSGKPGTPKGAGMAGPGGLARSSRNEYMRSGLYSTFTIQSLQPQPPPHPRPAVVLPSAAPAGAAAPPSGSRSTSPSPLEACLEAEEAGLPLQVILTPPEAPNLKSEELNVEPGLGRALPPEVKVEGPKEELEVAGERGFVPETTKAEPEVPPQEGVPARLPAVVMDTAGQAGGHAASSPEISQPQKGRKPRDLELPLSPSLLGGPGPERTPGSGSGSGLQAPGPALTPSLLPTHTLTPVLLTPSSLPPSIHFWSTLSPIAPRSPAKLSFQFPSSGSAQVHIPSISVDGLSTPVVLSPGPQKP", "method_in_brief": "(§1)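 Yeast served to express human transcription factors as GST fusions, which were then captured on glutathione beads and labelled with DNA barcodes. Pooled with a tag-only sample, they were incubated with 200 nmole of a 16-mer random double-stranded DNA library for 30 min at room temperature in Tris/NaCl/DTT/glycerol buffer, washed, crosslinked with 0.1% formaldehyde, ligated by proximity, amplified by PCR and sequenced. Dividing each hexamer's read frequency for a factor by its frequency for the tag-only sample gives the binding signal.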"}, "ELF1": {"biological_target": "ELF1 (Homo sapiens, UniProt P32519 1-619)", "sequence (P32519 whole entry)": "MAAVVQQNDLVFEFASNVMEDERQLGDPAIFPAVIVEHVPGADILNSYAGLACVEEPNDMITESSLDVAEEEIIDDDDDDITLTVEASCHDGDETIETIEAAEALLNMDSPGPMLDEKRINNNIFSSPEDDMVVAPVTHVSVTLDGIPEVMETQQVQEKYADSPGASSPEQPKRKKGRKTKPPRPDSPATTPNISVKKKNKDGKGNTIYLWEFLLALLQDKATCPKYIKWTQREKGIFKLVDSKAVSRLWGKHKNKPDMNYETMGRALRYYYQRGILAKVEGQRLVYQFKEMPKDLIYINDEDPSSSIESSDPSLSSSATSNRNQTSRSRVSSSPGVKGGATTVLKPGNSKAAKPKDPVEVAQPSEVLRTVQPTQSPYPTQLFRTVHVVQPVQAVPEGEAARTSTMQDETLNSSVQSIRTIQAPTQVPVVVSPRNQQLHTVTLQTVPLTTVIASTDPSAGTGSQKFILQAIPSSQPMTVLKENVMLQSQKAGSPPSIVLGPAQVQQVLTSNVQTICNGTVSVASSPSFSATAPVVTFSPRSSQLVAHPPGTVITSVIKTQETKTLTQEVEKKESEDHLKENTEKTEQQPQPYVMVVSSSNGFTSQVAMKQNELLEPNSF", "method_in_brief": "as §1"}, "EHF": {"biological_target": "T2, EHF (Homo sapiens, UniProt Q9NZC4 1-300)", "T2 sequence": "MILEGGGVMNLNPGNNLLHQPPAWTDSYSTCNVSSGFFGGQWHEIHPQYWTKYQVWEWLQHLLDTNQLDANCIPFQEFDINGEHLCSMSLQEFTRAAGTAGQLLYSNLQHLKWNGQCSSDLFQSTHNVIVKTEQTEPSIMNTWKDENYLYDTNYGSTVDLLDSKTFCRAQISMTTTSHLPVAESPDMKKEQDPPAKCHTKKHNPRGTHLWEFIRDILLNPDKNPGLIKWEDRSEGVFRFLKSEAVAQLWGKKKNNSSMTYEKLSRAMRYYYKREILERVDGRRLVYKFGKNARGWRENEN", "method_in_brief": "as §1"}, "SPI1": {"biological_target": "SPI1 (Homo sapiens, UniProt P17947 1-270)", "method_in_brief": "as §1"}, "SPIB": {"biological_target": "SPIB (Homo sapiens, UniProt Q01892 1-262)", "sequence (Q01892 whole entry)": "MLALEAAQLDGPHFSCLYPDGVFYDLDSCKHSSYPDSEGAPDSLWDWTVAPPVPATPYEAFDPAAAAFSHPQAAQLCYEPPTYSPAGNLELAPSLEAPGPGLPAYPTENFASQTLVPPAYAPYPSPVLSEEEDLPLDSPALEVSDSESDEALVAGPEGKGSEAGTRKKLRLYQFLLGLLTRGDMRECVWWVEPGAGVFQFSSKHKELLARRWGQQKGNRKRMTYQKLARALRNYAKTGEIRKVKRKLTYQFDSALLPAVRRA", "method_in_brief": "as §1"}, "ELK3": {"biological_target": "T3, ELK3 (Homo sapiens, UniProt P41970 1-407)", "T3 sequence": "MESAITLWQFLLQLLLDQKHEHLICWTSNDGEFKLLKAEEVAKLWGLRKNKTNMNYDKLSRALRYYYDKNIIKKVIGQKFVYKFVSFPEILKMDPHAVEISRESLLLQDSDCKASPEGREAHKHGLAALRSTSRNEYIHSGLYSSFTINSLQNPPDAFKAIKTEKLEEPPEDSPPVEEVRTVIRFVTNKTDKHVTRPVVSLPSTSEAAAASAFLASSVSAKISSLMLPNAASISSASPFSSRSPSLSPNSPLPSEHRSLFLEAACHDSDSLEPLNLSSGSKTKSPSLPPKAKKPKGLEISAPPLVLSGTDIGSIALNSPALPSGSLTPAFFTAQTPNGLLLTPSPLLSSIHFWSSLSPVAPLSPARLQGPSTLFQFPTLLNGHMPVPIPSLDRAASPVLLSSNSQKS", "method_in_brief": "as §1"}, "SPIC": {"biological_target": "T4, SPIC (Homo sapiens, UniProt Q8N5J4 1-248)", "T4 sequence": "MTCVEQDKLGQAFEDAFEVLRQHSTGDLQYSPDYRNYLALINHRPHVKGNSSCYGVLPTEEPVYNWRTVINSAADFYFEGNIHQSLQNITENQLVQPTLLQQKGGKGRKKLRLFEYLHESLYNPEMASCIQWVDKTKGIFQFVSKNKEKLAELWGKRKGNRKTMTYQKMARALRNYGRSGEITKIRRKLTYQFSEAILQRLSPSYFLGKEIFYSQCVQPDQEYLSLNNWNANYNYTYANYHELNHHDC", "method_in_brief": "as §1"}, "ELF4": {"biological_target": "ELF4 (Homo sapiens, UniProt Q99607 1-663)", "sequence (Q99607 whole entry)": "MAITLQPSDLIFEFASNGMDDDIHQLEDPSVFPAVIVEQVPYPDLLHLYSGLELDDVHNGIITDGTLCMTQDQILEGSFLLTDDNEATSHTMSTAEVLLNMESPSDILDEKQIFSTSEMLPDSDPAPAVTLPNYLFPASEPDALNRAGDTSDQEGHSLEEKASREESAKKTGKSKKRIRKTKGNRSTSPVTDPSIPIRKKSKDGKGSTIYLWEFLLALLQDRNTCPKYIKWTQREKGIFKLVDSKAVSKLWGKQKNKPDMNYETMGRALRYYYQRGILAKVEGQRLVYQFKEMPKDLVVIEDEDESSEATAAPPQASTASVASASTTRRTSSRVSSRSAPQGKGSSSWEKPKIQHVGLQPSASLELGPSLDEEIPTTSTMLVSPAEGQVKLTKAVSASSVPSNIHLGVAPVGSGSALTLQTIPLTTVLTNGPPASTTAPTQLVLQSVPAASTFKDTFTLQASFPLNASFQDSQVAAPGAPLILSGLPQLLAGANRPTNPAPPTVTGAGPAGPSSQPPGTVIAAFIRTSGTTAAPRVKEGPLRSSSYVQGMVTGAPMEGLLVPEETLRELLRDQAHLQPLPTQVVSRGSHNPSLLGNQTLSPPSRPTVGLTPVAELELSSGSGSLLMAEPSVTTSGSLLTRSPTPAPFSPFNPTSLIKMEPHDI", "method_in_brief": "as §1"}, "ELK4": {"biological_target": "T5, ELK4 (Homo sapiens, UniProt P28324-2 1-405)", "T5 sequence": "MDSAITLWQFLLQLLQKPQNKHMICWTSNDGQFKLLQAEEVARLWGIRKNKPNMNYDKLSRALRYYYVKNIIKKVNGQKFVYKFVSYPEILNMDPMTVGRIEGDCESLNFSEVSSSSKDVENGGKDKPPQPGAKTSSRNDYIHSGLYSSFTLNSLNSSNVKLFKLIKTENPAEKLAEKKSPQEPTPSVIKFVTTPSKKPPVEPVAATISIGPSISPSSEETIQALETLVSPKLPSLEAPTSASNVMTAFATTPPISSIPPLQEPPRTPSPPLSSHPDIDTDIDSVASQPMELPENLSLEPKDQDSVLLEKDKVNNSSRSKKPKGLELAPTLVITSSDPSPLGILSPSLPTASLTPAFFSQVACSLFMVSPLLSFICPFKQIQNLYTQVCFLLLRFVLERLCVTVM", "method_in_brief": "as §1"}, "ETV2": {"biological_target": "T6, ETV2 (Homo sapiens, UniProt O00321 1-342)", "T6 sequence": "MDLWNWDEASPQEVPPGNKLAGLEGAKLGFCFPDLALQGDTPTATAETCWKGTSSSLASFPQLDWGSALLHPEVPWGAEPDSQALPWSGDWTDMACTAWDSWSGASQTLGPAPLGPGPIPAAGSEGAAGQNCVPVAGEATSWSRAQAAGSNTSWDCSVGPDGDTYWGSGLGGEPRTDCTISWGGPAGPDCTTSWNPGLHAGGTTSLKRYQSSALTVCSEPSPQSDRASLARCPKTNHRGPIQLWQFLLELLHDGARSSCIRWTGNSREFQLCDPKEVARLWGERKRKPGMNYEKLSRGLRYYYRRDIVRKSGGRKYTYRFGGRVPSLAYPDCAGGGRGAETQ", "method_in_brief": "as §1"}, "ELF3": {"biological_target": "T7, ELF3 (Homo sapiens, UniProt P78545 1-371)", "T7 sequence": "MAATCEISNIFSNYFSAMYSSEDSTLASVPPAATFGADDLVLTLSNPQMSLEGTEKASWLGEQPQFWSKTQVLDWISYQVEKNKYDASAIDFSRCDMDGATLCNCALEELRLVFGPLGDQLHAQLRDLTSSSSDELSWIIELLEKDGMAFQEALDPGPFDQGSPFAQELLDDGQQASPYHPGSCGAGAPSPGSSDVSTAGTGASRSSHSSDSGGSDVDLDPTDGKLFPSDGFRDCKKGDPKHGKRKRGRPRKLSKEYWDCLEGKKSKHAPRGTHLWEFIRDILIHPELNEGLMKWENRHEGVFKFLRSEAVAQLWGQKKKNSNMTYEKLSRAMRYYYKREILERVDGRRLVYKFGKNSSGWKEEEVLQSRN", "method_in_brief": "as §1"}, "ETV1": {"biological_target": "ETV1 (Homo sapiens, UniProt P50549 1-477)", "sequence (P50549 whole entry)": "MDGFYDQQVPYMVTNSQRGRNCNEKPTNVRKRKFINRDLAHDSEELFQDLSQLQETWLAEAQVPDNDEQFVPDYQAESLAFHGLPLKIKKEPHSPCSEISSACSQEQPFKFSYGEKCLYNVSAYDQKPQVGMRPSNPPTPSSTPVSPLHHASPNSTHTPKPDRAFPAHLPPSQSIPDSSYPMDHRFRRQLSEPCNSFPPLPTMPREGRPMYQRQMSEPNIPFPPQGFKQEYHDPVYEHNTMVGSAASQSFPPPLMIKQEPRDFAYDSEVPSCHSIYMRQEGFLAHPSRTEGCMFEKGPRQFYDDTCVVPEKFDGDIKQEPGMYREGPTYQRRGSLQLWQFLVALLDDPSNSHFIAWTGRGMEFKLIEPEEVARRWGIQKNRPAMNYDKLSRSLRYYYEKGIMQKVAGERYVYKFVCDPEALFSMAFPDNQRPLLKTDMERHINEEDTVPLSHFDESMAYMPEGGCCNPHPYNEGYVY", "method_in_brief": "as §1"}, "ERF": {"biological_target": "T8, ERF (Homo sapiens, UniProt P50548 1-548)", "T8 sequence": "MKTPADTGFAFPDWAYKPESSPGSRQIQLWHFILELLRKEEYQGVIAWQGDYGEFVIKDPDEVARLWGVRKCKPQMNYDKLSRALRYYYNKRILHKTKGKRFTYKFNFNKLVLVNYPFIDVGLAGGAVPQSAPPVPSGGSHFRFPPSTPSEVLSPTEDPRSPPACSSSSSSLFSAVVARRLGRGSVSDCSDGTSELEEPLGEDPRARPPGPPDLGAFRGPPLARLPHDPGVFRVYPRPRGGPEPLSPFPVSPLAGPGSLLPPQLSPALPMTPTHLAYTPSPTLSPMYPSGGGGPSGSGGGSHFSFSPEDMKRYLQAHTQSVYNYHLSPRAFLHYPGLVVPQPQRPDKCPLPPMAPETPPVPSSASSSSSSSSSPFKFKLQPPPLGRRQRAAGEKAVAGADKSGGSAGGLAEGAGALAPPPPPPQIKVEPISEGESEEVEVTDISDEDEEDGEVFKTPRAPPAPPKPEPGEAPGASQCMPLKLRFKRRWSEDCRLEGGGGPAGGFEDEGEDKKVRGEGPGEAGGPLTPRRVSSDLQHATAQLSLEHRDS", "method_in_brief": "as §1"}, "ETV3L": {"biological_target": "T9, ETV3L (Homo sapiens, UniProt Q6ZN32 1-361)", "T9 sequence": "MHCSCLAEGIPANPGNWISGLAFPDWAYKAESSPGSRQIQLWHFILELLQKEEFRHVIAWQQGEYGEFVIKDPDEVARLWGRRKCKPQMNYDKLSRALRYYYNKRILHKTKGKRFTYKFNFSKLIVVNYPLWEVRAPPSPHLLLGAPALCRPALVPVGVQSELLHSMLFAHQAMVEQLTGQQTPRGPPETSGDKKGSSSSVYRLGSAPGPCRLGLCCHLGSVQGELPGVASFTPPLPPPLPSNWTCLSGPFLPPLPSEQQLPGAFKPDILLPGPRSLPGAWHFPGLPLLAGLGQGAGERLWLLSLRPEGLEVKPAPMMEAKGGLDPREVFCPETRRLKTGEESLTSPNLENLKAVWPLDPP", "method_in_brief": "as §1"}, "ETV7": {"biological_target": "T10, ETV7 (Homo sapiens, UniProt Q9Y603 1-341)", "T10 sequence": "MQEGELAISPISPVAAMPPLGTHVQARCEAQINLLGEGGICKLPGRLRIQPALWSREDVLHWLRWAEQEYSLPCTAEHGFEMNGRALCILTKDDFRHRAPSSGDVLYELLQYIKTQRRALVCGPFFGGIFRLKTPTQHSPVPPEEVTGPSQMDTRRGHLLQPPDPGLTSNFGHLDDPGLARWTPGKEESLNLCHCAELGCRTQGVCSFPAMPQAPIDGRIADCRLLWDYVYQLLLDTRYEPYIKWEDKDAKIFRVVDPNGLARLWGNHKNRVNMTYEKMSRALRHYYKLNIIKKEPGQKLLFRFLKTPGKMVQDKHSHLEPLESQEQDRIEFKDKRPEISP", "method_in_brief": "as §1"}, "ETV6": {"biological_target": "ETV6 (Homo sapiens, UniProt P41212 1-452)", "sequence (P41212 whole entry)": "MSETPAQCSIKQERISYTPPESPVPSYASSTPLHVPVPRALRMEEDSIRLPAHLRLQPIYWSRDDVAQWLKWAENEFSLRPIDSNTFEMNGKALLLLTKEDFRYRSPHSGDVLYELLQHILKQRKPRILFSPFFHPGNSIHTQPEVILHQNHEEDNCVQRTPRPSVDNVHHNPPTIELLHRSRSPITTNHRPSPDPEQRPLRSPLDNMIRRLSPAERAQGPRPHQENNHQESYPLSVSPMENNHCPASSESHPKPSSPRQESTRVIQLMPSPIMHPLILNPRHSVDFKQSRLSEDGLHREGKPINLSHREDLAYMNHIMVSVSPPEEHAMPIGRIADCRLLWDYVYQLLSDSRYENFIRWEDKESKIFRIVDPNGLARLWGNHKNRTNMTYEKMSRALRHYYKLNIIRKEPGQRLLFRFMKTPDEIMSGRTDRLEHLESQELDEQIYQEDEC", "method_in_brief": "as §1"}}}
{"sequence": "GTCTAT", "values": [{"measurement": "binding signal", "setting": "ELK1", "value": "1.04 fold enrichment (6-mer frequency, TF over GST control)"}, {"measurement": "binding signal", "setting": "ELF1", "value": "1.08 fold enrichment (6-mer frequency, TF over GST control)"}, {"measurement": "binding signal", "setting": "EHF", "value": "1.1 fold enrichment (6-mer frequency, TF over GST control)"}, {"measurement": "binding signal", "setting": "SPI1", "value": "1.03 fold enrichment (6-mer frequency, TF over GST control)"}, {"measurement": "binding signal", "setting": "SPIB", "value": "1.01 fold enrichment (6-mer frequency, TF over GST control)"}, {"measurement": "binding signal", "setting": "ELK3", "value": "1.04 fold enrichment (6-mer frequency, TF over GST control)"}, {"measurement": "binding signal", "setting": "SPIC", "value": "1.18 fold enrichment (6-mer frequency, TF over GST control)"}, {"measurement": "binding signal", "setting": "ELF4", "value": "1.11 fold enrichment (6-mer frequency, TF over GST control)"}, {"measurement": "binding signal", "setting": "ELK4", "value": "1 fold enrichment (6-mer frequency, TF over GST control)"}, {"measurement": "binding signal", "setting": "ETV2", "value": "1 fold enrichment (6-mer frequency, TF over GST control)"}, {"measurement": "binding signal", "setting": "ELF3", "value": "1.12 fold enrichment (6-mer frequency, TF over GST control)"}, {"measurement": "binding signal", "setting": "ETV1", "value": "1.04 fold enrichment (6-mer frequency, TF over GST control)"}, {"measurement": "binding signal", "setting": "ERF", "value": "1.14 fold enrichment (6-mer frequency, TF over GST control)"}, {"measurement": "binding signal", "setting": "ETV3L", "value": "1.05 fold enrichment (6-mer frequency, TF over GST control)"}, {"measurement": "binding signal", "setting": "ETV7", "value": "1.07 fold enrichment (6-mer frequency, TF over GST control)"}, {"measurement": "binding signal", "setting": "ETV6", "value": "1.03 fold enrichment (6-mer frequency, TF over GST control)"}]}
